BAZ2B inh: BAZ2B (human) inhibition | Q9UIF8 | AlphaScreen BAZ2B-H3K14Ac peptide displacement | Potency, µM (series often up to 114 µM), without a hit: top-dose activity change, negative = inhibition, usual class: inhibitors | 4.4% of 360,000 active; also: % is scaled to controls: 0 for no effect and ±100 for the full control effect; nearly all actives have a fitted effect of over 60% in size
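AlphaScreen luminescence quantifies BAZ2B engagement of H3K14Ac peptide; the protein and biotinylated peptide are both at 50 nM final, buffer PBS pH 7.4 with 0.01% Tween-20, all steps at room temperature.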
JMJD2A Tudor inh: blocks the human JMJD2A Tudor domain; AlphaScreen JMJD2A-Tudor / H3K4me3 peptide binding; AID 504339; 4.4% of 390,000 active; Potency, µM (doses to about 114 µM), for the others: at the highest dose activity change, negative = inhibition, actives largely listed as inhibitors; also: % is scaled to controls: 0 for no effect and ±100 for the full control effect; nearly all actives have a fitted effect of over 50% in size
HP1b chromo inh: inhibitors of HP1-beta chromodomain binding to methylated histone tails | P83916 | AlphaScreen HP1-beta / biotin-H3K9me3 peptide binding | Potency, µM (top dose mostly 114 µM), for inactives: at the highest dose activity change, negative = inhibition, actives largely listed as inhibitors | 0.56% of 390,000 active; also: nearly all actives have a fitted effect of over 70% in size
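AlphaScreen: HP1-beta (50 nM) preformed 30 min with biotin-H3(1-18)K9me3 peptide (50 nM) in PBS pH 7.4, 0.01% Tween-20. Compound added for 30 min at RT, then streptavidin donor/nickel chelate acceptor beads (10 ug/mL) for 30 min.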
G9a block: G9a (human) methyltransferase inhibition; Q96KQ7; G9a H3K9 monomethylation, AlphaScreen, 2 h; Potency, µM (highest dose often 102 µM), for inactives: at the highest dose activity, negative = inhibition, actives largely listed as inhibitors; 8.8% of 350,000 active; also: % is scaled to controls: 0 for no effect and ±100 for the full control effect; nearly all actives have a fitted effect of over 75% in size
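Methyltransferase reactions run at room temperature for 2 h (20 nM enzyme, 500 nM biotin-H3K9 peptide, 20 uM SAM) after a 15 min compound preincubation; product detected by AlphaScreen beads and anti-H3K9me1 antibody.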
L3MBTL1 block: blocks human L3MBTL1 | 0.66% of 230,000 active | Potency, µM (highest dose often 57.1 µM), without a hit: top-dose activity, negative = inhibition, most hits filed as inhibitors | AID 485360 | AlphaScreen L3MBTL1–H3K9me1 peptide binding; also: % is scaled to controls: 0 for no effect and ±100 for the full control effect; nearly all actives have a fitted effect of over 60% in size
Target sequence (Q9Y468 whole entry, looked up): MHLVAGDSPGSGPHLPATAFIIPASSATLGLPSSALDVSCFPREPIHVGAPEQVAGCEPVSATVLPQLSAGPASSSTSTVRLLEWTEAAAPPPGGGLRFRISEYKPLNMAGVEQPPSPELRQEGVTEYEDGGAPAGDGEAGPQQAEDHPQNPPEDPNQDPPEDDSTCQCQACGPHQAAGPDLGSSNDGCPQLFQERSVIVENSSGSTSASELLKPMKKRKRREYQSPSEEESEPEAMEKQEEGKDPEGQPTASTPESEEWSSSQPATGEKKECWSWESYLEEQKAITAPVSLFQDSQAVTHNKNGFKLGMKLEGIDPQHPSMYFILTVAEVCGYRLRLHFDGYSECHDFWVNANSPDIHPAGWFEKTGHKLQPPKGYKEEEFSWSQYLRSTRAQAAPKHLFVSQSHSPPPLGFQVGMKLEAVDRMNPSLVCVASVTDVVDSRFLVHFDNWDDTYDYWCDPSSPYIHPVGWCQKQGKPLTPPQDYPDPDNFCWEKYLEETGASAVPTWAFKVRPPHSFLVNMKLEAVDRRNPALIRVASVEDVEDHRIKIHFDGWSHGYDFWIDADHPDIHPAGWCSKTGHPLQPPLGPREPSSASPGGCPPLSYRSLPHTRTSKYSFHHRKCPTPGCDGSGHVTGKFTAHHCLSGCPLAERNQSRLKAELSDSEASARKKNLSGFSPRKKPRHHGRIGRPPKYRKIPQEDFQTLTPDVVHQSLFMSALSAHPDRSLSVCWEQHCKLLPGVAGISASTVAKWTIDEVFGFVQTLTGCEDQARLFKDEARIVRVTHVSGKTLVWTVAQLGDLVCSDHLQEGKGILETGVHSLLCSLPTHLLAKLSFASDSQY
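Read-out is AlphaScreen signal from streptavidin donor and nickel chelate acceptor beads (10 ug/mL final each) bridging L3MBTL1 (50 nM) and biotinylated K9-monomethylated H3(1-15) peptide (75 nM), after 30 min compound exposure at room temperature.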
Sfp inh: Sfp phosphopantetheinyl transferase inhibition; Biochemical Sfp PPTase activity, qHTS; 3.5% of 310,000 active; Potency, µM, for inactives: largest response in the series, negative = inhibition, usual class: inhibitors; AID 1490;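 also: the enzyme is Sfp with the accession as filed and its product quenches rhodamine fluorescence; 0% = enzyme reaction without inhibitor and -100% = no enzyme wells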
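Buffer: 50 mM Hepes-Na pH 7.6, 10 mM MgCl2, 0.01% Nonidet P-40, 0.01% BSA. Enzyme 15 nM, pre-exposed to compound 15 min; substrates then added and fluorescence change tracked over 30 min.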
* marks the source's active call; other numbers are inactive results; ? = inconclusive; . = not tested or not shown; [ ] = dose if it differs, or a comment. This is a sample that favours compounds with a hit; in the whole collection about 12% have one here. Calls follow the shape of the dose curve; as a rule, active = well fitted curve in the direction sought with a large enough effect; inconclusive = small, poorly fitted or top-dose-only effect, or another doubt; inactive = no such curve, though single readings can be large; an effect the other way counts as inactive or inconclusive. Potency is read from the fitted curve at half-maximal effect.

SMILES	BAZ2B inh	JMJD2A Tudor inh	HP1b chromo inh	G9a block	L3MBTL1 block	Sfp inh
Cc1ccc(NC(=O)CSc2nccn2Cc2ccc3c(c2)OCO3)c(C)c1	?	?	8%[57 µM]	?	.	.
Cc1c(NC(=O)COC(=O)c2cc(-c3ccc(-c4ccccc4)cc3)nc3ccccc23)c(=O)n(-c2ccccc2)n1C	-2%	-12%	34%	1%[59 µM]	4%	50µM*
Cc1nc2nc(C)c(CCC(=O)NCc3cccc(Cl)c3)c(C)n2n1	-7%	-14%	46%	5%[59 µM]	.	.
CC(C)(C)c1cc(-c2ccccc2)n[nH]1	1%	-7%	43%	.	.	11%
O=C(Nc1cccc(Cl)c1)c1ccc2c(c1)CCN2S(=O)(=O)c1ccccc1	0%	-3%	42%	-1%[59 µM]	.	.
Cc1cc2c(s1)c(/C=N/O)c(C(=O)NCc1ccccc1F)n2C	.	-31%	.	.	.	.
Cc1ccc(NC(=O)CSc2nc(-c3ccccc3Cl)nc3cc(=O)[nH]n23)c(C)c1	89µM*	-13%	3%	-8%[59 µM]	.	.
Cc1ccc(Cl)cc1N1CCN(C(=O)c2ccc(C)c(-n3c(C)nc4cccnc43)c2)CC1	?	-30%	9%	-45%[59 µM]	.	.
C/C(=N\NC(=O)c1ccn(C)n1)c1cccc(NC(=O)c2ccncc2)c1	-5%	10µM*	-5%	18%	6%	8%
CCn1c(C)c(C)c2cc(C(=O)NCCCN3CCCC3)ccc21	-18%[57.1 µM]	50µM*	3%	56µM*	.	-4%
CCN1C(C(=O)c2ccccc2)=C(OC(=O)COc2ccccc2)c2ccccc2S1(=O)=O	?	35µM*	2%	13µM*	.	.
COc1ccccc1NS(=O)(=O)c1ccc(NN=C2CCCCC2)c([N+](=O)[O-])c1	8.9µM*	?	?	25µM*	?	-1%
COc1ccc(C(CC(=O)N2CCCC2)c2c(OC)cc(OC)c3ccc(=O)oc23)cc1 (stereo unspecified)	-14%	-11%	24%	4%[59 µM]	.	15%
CC1CCCCC12NC(=O)N(CC(=O)Nc1ccc(N3CCCCC3)cc1)C2=O (stereo unspecified)	-35%	-21%	17%	16µM*	-16%	.
COc1ccc(CN(CC2CCC(C(=O)O)CC2)C(=S)Nc2cc(Cl)ccc2OC)cc1 (stereo unspecified)	-1%	-8%	18%	?	.	40µM*
COc1cccc(Nc2ccc(N3CCCCC3)cc2)c1OC	14µM*	32µM*	32µM*	-23%[0.501 µM]	35µM*	.
COc1ccc(NC(=O)Cn2c(=O)oc3cc(S(=O)(=O)NC(C)C)ccc32)cc1OC	-1%	-8%	20%	-20%[59 µM]	.	.
CN=C1NN=C(c2cc(C)n(-c3c(C)n(C)n(-c4ccccc4)c3=O)c2C)CS1	-8%	-17%	45%	?	-9%	50µM*
CCCSCCCNC(=O)CN1C(=O)COc2ccc(S(=O)(=O)N3CCCCCC3)cc21	-14%	-17%	11%	-25%[59 µM]	.	.
C=CCNC(=O)C(=O)NCCOc1ccccc1Cl	11%	6%	38%	-11%[59 µM]	9%	-7%
COc1cccc(NC(=O)C(OC(=O)CNC(=O)c2ccccc2)c2ccccc2)c1 (stereo unspecified)	.	-25%	.	.	.	.
COc1ccc(N2CCN(C(CNC(=O)C(=O)NCC3CCCO3)c3ccco3)CC2)cc1 (stereo unspecified)	-2%	-26%	-25%	32µM*	-5%	-10%
O=C(OCC(=O)N1CCCc2ccccc21)c1ccc(S(=O)(=O)C(F)F)cc1	8%	-21%	10%	50µM*	3%	.
O=C(N/N=C/c1ccoc1)c1ccc(Cl)cc1	-35%	-16%	14%	45µM*	.	50µM*
CN(C)c1ccc(CN(C(=O)COc2ccc(Br)cc2)C2CCS(=O)(=O)C2)cc1 (stereo unspecified)	45µM*	40µM*	-29%	50µM*	-22%	-2%
O=S1(=O)N=C(Oc2ccccc2F)c2ccccc21	.	79µM*	.	.	.	.
C#CCOCCOCCOCCNc1nc(N2CCN(C(=O)CCCCCCCCCCNC(=O)[C@H](CCCCN)n3cc(C[C@@H](C)CC)nn3)CC2)nc(N2CCN(C(=O)CCCCCCCCCCNC(=O)[C@H](CCCN=C(N)N)n3cc(C[C@@H](C)CC)nn3)CC2)n1	50µM*	35µM*	50µM*	-38%[2.33 µM]	-6%	.
CC(C)(C)N(NS(=O)(=O)c1ccc(F)cc1)c1ccccc1	7%	?	27%	8.9µM*	.	-30%
O=C(c1cc([N+](=O)[O-])ccc1Cl)N1c2ccccc2Sc2ccccc21	?	?	-34%	8.9µM*	-29%	-11%
NC(=O)CSc1nnc(-c2cccc(S(=O)(=O)N3CCOCC3)c2)n1C1CCCCCC1	-4%	?	-9%	8%	.	11%
